According to PubChem BioAssay (EPA / NIEHS):
Results filed as inconclusive are left out. Calls of active or inactive are those of the source. Rule for the calls, unless noted: active = hit-call score of the fitted dose curve at least 0.9, where 1 is the maximum; inactive = score below 0.9.

Columns and labels:
[1] = ACEA_ER_80hr: ACEA Biosciences xCELLigence Real-Time Cell Analysis on Estrogen Receptor Agonism for Proliferation (AID 2282667; active = hit-call score of the fitted dose curve at least 0.9, where 1 is the maximum); settings: T47D proliferation, impedance (xCELLigence), 80 h
How it was run: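 T-47D cells monitored by electrical impedance (xCELLigence) with compound present throughout; 80 h timepoint, positive-direction fitting versus DMSO. Eight-point 1:4 dilutions from 100 uM final, duplicate plates.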

[2] = ATG_CRE_CIS: Attagene CIS-FACTORIAL HepG2 Assay for human cAMP Responsive Element (CRE) binding protein 3 (AID 2282926); settings: HepG2 CRE cis-reporter, Attagene multiplexed mRNA; actives raise or lower the signal
How it was run: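 Induced reporter mRNA from a CRE cis element, measured in HepG2 among many multiplexed units at 24 h. Detection used RT-PCR plus capillary electrophoresis of fluorescent fragments; DMSO served as negative control.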

[3] = target: CCAAT/enhancer-binding protein beta (Homo sapiens) (UniProt P17676); assay: ATG_C_EBP_CIS: Attagene CIS-FACTORIAL HepG2 Assay for human CCAAT/Enhancer Binding Protein (C/EBP) beta (AID 2282927); settings: HepG2 Attagene cis-factorial transcription factor reporter; actives raise or lower the signal
Sequence of CCAAT/enhancer-binding protein beta (Homo sapiens) (P17676 whole entry, looked up): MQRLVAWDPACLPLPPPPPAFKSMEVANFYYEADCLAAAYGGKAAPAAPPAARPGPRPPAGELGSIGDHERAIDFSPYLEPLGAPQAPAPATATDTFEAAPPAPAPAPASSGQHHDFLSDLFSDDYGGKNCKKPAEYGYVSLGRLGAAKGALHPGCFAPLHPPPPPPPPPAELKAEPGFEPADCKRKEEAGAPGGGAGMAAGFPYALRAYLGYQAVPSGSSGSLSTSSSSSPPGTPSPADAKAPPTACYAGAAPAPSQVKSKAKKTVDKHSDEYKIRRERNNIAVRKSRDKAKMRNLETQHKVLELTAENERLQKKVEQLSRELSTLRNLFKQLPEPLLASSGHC
How it was run: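 RT-PCR/capillary electrophoresis fluorescence of reporter mRNA, 24 h post-dose, in HepG2 cells carrying transfected cis-promoter reporter units. Bidirectional curve fitting against DMSO baseline captures gain or loss of signal.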

[4] = ATG_CMV_CIS: Attagene CIS-FACTORIAL HepG2 Assay for human CMV (Internal Marker) (AID 2282928); settings: HepG2 CMV promoter reporter, transcription factor profiling; actives raise or lower the signal;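 note: endpoint acts as a background internal control marker rather than a target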
How it was run: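 Readout: fluorescent reporter cDNA fragments separated by capillary electrophoresis after RT-PCR and HpaI cut. Cells: HepG2 carrying transfected cis-promoter reporter constructs, dosed 24 h. Endpoint serves as background internal-marker control, fit bidirectionally versus DMSO.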

[5] = ATG_DR4_LXR_CIS: Attagene CIS-FACTORIAL HepG2 Assay for human Liver X Receptor (LXR), DR4 submotif (AID 2282929); settings: HepG2 Attagene DR4 cis-reporter, mRNA transcription; actives raise or lower the signal
How it was run: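 DR4 cis-reporter in HepG2, 24 h exposure. Detection: RT-PCR, 6-FAM labelling, CE fragment analysis. Endpoint fitted bidirectionally, DMSO = baseline.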

[6] = target: Aryl hydrocarbon receptor (Homo sapiens) (UniProt P35869); assay: ATG_Ahr_CIS: Attagene CIS-FACTORIAL HepG2 Assay for human Aryl Hydrocarbon Receptor (Ahr) (AID 2282930); settings: HepG2 AhR cis-factorial reporter transcription; actives raise or lower the signal
Sequence of Aryl hydrocarbon receptor (Homo sapiens) (P35869 whole entry, looked up): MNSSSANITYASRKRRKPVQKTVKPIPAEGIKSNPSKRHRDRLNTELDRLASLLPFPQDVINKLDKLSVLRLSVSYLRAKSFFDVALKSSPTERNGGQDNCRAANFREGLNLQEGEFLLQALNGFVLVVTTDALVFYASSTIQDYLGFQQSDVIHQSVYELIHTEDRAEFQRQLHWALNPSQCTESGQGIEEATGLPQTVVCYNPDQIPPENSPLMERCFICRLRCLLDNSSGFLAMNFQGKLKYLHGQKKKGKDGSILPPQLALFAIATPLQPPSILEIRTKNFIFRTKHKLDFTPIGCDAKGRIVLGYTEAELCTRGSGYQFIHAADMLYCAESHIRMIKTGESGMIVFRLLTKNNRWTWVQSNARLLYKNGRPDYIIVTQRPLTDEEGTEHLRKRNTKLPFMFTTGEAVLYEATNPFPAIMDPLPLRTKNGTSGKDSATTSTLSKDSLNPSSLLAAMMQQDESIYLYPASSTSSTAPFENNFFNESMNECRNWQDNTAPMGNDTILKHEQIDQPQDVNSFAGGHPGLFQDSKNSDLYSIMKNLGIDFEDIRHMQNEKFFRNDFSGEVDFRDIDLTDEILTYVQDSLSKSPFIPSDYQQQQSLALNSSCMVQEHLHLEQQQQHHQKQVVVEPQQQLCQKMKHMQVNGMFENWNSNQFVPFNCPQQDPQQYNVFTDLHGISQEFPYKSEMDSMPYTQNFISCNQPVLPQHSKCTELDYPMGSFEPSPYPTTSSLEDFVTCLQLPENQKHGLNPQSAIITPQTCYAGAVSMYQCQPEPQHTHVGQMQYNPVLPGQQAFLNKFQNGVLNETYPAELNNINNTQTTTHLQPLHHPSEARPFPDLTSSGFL
How it was run: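 HepG2 cells transiently transfected with cis-element-driven multiplexed reporter transcription units; endogenous transcription factor activity measured as reporter mRNA 24 h after dosing. RT-PCR, 6-FAM labelling, HpaI digestion, capillary electrophoresis; bidirectional fitting versus DMSO baseline.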

[7] = ATG_AP_1_CIS: Attagene CIS-FACTORIAL HepG2 Assay for human Activator Protein 1 (AP-1) (AID 2282931); settings: HepG2 Attagene cis-factorial AP-1 reporter mRNA; actives raise or lower the signal
How it was run: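 Cis-regulated reporter units transiently expressed in HepG2 report endogenous transcription-factor activity. Signal: reporter mRNA at 24 h, via RT-PCR and fluorescent capillary electrophoresis. Endpoint derived by bidirectional fitting, DMSO as negative control.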

[8] = ATG_AP_2_CIS: Attagene CIS-FACTORIAL HepG2 Assay for human Activator Protein 2 (AP-2) (AID 2282932); settings: HepG2 AP-2 cis-reporter, Attagene transcription factor profiling; actives raise or lower the signal
How it was run: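 Cells (HepG2) transfected with promoter-driven reporter constructs, treated 24 h. Total RNA reverse-transcribed, reporter cDNA PCR-amplified, FAM-labelled by primer extension, digested, resolved by capillary electrophoresis. Activity fitted both directions versus DMSO.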

[9] = ATG_BRE_CIS: Attagene CIS-FACTORIAL HepG2 Assay for human Bone Morphogenetic Protein (BMP) Response Element (BRE) (AID 2282933); settings: HepG2 BMP response element reporter, Attagene transcription factor profiling; actives raise or lower the signal
How it was run: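 Gain- or loss-of-signal was derived by bidirectional fitting against DMSO controls. The signal came from reporter mRNA, measured by RT-PCR and capillary electrophoresis, in HepG2 cells transiently carrying multiple reporter units and dosed for 24 h.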

[10] = target: Retinoic acid receptor alpha (Homo sapiens) (UniProt P10276); assay: ATG_DR5_RAR_CIS: Attagene CIS-FACTORIAL HepG2 Assay for human Retinoic Acid Receptor Alpha (RARE), DR5 submotif (AID 2282934); settings: HepG2 Attagene cis-factorial RARE DR5 reporter, mRNA; actives raise or lower the signal;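 for AC50: reporter responds to endogenous RAR alpha beta and gamma in HepG2 not RARA alone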
Sequence of Retinoic acid receptor alpha (Homo sapiens) (P10276 whole entry, looked up): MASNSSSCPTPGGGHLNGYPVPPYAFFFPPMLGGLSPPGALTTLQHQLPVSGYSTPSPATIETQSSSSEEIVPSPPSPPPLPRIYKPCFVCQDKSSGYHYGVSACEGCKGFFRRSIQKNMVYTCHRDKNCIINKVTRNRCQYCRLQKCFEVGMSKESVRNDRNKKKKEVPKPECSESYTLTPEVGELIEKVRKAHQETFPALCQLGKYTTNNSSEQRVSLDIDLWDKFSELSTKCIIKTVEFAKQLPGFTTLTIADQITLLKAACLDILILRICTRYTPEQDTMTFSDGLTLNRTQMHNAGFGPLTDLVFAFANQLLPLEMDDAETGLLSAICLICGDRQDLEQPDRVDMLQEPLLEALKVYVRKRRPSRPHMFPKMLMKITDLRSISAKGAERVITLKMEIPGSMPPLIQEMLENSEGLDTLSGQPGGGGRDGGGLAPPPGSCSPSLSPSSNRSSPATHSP
How it was run: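 HepG2 cells transiently transfected with multiplexed reporter units under cis (DR5 RARE) promoters, so endogenous transcription factor activity is measured. After 24 h compound exposure, reporter mRNA is quantified by RT-PCR with fluorescent labelling and capillary electrophoresis; bidirectional fitting versus DMSO.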

[11] = target: Transcription factor E2F1 (Homo sapiens) (UniProt Q01094); assay: ATG_E2F_CIS: Attagene CIS-FACTORIAL HepG2 Assay for human E2F Transcription Factor 1 (AID 2282935); settings: HepG2 Attagene cis-reporter, E2F reporter RNA transcripts; actives raise or lower the signal
Sequence of Transcription factor E2F1 (Homo sapiens) (Q01094 whole entry, looked up): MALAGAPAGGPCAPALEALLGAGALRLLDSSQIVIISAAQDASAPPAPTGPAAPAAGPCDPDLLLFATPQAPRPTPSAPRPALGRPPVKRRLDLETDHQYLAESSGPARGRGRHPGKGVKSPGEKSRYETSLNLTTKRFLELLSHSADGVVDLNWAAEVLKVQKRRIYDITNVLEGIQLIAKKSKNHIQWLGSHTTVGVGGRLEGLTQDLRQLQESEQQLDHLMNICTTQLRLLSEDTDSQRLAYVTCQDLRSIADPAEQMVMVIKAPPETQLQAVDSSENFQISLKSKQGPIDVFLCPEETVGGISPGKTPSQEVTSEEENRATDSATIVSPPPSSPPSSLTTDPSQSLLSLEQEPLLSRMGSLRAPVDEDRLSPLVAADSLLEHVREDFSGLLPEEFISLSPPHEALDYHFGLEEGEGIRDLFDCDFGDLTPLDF
How it was run: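 First, HepG2 cells were transfected with reporter transcription units. Next, they were dosed for 24 h. Then RNA was isolated, converted to cDNA, PCR-amplified, FAM-labeled, HpaI-digested and analyzed by capillary electrophoresis.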

[12] = ATG_E_Box_CIS: Attagene CIS-FACTORIAL HepG2 Assay for human Enhancer Box (E-box) (AID 2282936); settings: HepG2 E-box cis-reporter transcription, actives raise or lower the signal
How it was run: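 Endogenous transcription factor activity was sensed in human HepG2 liver cells through transfected cis-promoter reporter units. After 24 h of dosing, total RNA was reverse-transcribed and reporter cDNA resolved by capillary electrophoresis.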

[13] = ATG_M_61_CIS: Attagene CIS-FACTORIAL HepG2 Assay for M61 Transcription Factor (Internal Marker) (AID 2282937); settings: HepG2 Attagene CIS-FACTORIAL M61 internal marker reporter; actives raise or lower the signal
How it was run: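 Background-control endpoint: HepG2 cells with cis-regulated reporter constructs, 24 h exposure, reporter mRNA detected via fluorescent primer extension and capillary electrophoresis; values from bidirectional fitting with DMSO baseline.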

[14] = ATG_EGR_CIS: Attagene CIS-FACTORIAL HepG2 Assay for human Early Growth Response 1 (EGR1) (AID 2282938); settings: HepG2 Attagene CIS-FACTORIAL EGR reporter mRNA; actives raise or lower the signal
How it was run: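 Endpoint derived by bidirectional fitting versus DMSO vehicle. Method: cis-promoter reporter units transfected into HepG2, 24 h dosing, RNA isolation, RT-PCR with 6-FAM primer extension and HpaI digestion, then capillary electrophoresis fluorescence detection.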

[15] = ATG_M_19_CIS: Attagene CIS-FACTORIAL HepG2 Assay for M19 Transcription Factor (Internal Marker) (AID 2282939); settings: HepG2 Attagene CIS-FACTORIAL M19 internal marker reporter; actives raise or lower the signal
How it was run: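 Following a 24 h exposure, RNA from transfected HepG2 cells was reverse-transcribed, PCR-amplified with reporter-specific primers, end-labelled with 6-FAM and HpaI-digested before capillary separation. Values represent gain or loss versus DMSO.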

[16] = ATG_ERE_CIS: Attagene CIS-FACTORIAL HepG2 Assay for Estrogen Response Element (ERE) (AID 2282940); settings: HepG2 ERE cis-reporter, Attagene RNA transcript; actives raise or lower the signal
How it was run: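 HepG2, transient cis-reporter units, 24 h exposure. RNA isolated, oligo(dT) RT, reporter-specific PCR, FAM extension, HpaI cut, CE detection. Gain/loss-of-signal vs DMSO.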

[17] = ATG_Ets_CIS: Attagene CIS-FACTORIAL HepG2 Assay for human Erythroblast Transformation Specific (ETS) (AID 2282941); settings: HepG2 ETS cis-reporter transcription, actives raise or lower the signal
How it was run: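 RT-PCR/capillary electrophoresis fluorescence read-out of reporter mRNA; HepG2 transient multi-reporter transfection; 24 h compound exposure; gain or loss of signal fitted bidirectionally relative to DMSO.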

[18] = target: Hepatocyte nuclear factor 3-beta (Homo sapiens) (UniProt Q9Y261); assay: ATG_FoxA2_CIS: Attagene CIS-FACTORIAL HepG2 Assay for human Forkhead box A2 (FOXA2) (AID 2282942); settings: HepG2 cis-reporter transcription factor activity, 24 h; actives raise or lower the signal
Sequence of Hepatocyte nuclear factor 3-beta (Homo sapiens) (Q9Y261 whole entry, looked up): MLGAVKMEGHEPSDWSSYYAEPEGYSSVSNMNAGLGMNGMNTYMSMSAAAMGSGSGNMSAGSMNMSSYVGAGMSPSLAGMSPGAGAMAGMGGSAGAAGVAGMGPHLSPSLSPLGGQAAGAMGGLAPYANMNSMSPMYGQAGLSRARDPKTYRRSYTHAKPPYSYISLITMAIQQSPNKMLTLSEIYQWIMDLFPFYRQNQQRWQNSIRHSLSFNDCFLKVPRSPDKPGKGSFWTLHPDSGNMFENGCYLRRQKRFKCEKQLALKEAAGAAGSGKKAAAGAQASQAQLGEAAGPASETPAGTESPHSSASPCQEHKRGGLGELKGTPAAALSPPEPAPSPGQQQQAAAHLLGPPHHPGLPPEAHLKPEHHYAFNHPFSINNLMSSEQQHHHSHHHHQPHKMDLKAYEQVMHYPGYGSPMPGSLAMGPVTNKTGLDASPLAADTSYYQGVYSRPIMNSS
How it was run: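 Measured: reporter mRNA induction or loss in HepG2 transiently carrying multiple cis-regulated reporter units, 24 h after dosing. Quantified by RT-PCR plus capillary electrophoresis, normalised to DMSO.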

[19] = ATG_FoxO_CIS: Attagene CIS-FACTORIAL HepG2 Assay for human Forkhead box O (FoxO) (AID 2282943); settings: HepG2 Attagene cis-reporter, FoxO element, mRNA; actives raise or lower the signal
How it was run: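 HepG2 cells transiently transfected with cis-promoter-driven multiple reporter transcription units; 24 h after chemical dosing, reporter mRNA quantified by RT-PCR, fluorescent primer extension, HpaI digestion and capillary electrophoresis. Bidirectional fitting versus DMSO baseline.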

[20] = ATG_GATA_CIS: Attagene CIS-FACTORIAL HepG2 Assay for human GATA Binding Protein (AID 2282944); settings: HepG2 GATA cis-element reporter, Attagene multiplex mRNA; actives raise or lower the signal
How it was run: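 DMSO serves as negative control and baseline for bidirectional fitting of reporter mRNA changes. HepG2 cells bearing transiently transfected cis-promoter reporters were exposed 24 h; transcripts detected via RT-PCR and capillary electrophoresis.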

Measured: AC50

CC(C)(C)c1cc(Cc2cc(C(C)(C)C)c(O)c(C(C)(C)C)c2)cc(C(C)(C)C)c1O
inactive: all assays above

Cc1cc(=O)[nH]c(C(C)C)n1
inactive: all assays above

CCOC(=O)CCC(C)=O
not listed: [16]
inactive: all other assays above

OCCCCC(F)(F)C(F)(F)C(F)(F)C(F)(F)F
inactive: all assays above

CC(C)OC=O
inactive: all assays above

Cc1cnccn1
active: [6] 0.0965 µM
inactive: all other assays above

O=S(=O)(OCC(F)(F)F)C(F)(F)C(F)(F)C(F)(F)C(F)(F)F
active: [4] 42.3 µM | [5] 104 µM | [7] 48.1 µM | [9] 58.2 µM | [10] 17.6 µM
inactive: all other assays above
